Results published in the supplement of paper PMC6555819.

Legend:
Experiment in all cases: PBM binding z-score (relative to random genomic background probes); higher = stronger binding; sequences stand for … in GC…GCGATTGACAGCGTAGAATGAAGG
[1] = tested on: FXR:RXRa (NR concentration 270 nM, RXRa partner concentration 90 nM)
Procedure, shortened: (§1)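 For binding z-scores, the reference was random background probes on custom Agilent 4×180K protein-binding microarrays. These arrays were incubated 1 h with ligand-free nuclear receptor dimers in PBS pH 7.4, 2% milk, 0.02% Triton X-100, 1 mM DTT, 0.2 mg/mL BSA and 0.4 mg/ml salmon testes DNA. Fluorescence was scanned after antibody detection of each partner (one per run) and regression-normalized.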

[2] = tested on: LXRa:RXRa (NR concentration 270 nM, RXRa partner concentration 90 nM)
Procedure, shortened: as §1

[3] = tested on: LXRa homodimer (NR concentration 270 nM)
Procedure, shortened: as §1

[4] = tested on: LXRb:RXRa (NR concentration 270 nM, RXRa partner concentration 90 nM)
Procedure, shortened: as §1

[5] = tested on: LXRb homodimer (NR concentration 270 nM)
Procedure, shortened: as §1

[6] = tested on: PPARa:RXRa (NR concentration 270 nM, RXRa partner concentration 90 nM)
Procedure, shortened: as §1

[7] = tested on: PPARg:RXRa (NR concentration 180 nM, RXRa partner concentration 90 nM)
Procedure, shortened: as §1

[8] = tested on: PPARg:RXRa 270nM:90nM, anti-RXR (NR concentration 270 nM, RXRa partner concentration 90 nM)
Procedure, shortened: as §1

[9] = tested on: PPARg:RXRa 30nM:10nM, anti-RXR (NR concentration 30 nM, RXRa partner concentration 10 nM)
Procedure, shortened: as §1

[10] = tested on: PPARg:RXRa 90nM:30nM, anti-RXR (NR concentration 90 nM, RXRa partner concentration 30 nM)
Procedure, shortened: as §1

[11] = tested on: PPARg:RXRa DBDmut IVT, anti-RXR (DBD mutation: RXRa K156A/R161A, NR concentration 270 nM, RXRa partner concentration 90 nM)
Procedure, shortened: as §1

[12] = tested on: PPARg:RXRa IVT, anti-PPARg (NR concentration 270 nM, RXRa partner concentration 90 nM)
Procedure, shortened: as §1

[13] = tested on: PPARg DBDmut:RXRa IVT, anti-PPARg (DBD mutation: PPARg1 K132A/R137A, NR concentration 270 nM, RXRa partner concentration 90 nM)
Procedure, shortened: as §1

[14] = tested on: PPARg DBDmut IVT, anti-PPARg (DBD mutation: PPARg1 K132A/R137A, NR concentration 270 nM)
Procedure, shortened: as §1

[15] = tested on: PPARg homodimer (NR concentration 180 nM)
Procedure, shortened: as §1

[16] = tested on: PXR:RXRa (NR concentration 270 nM, RXRa partner concentration 90 nM)
Procedure, shortened: as §1

[17] = tested on: PXR homodimer (NR concentration 270 nM)
Procedure, shortened: as §1

[18] = tested on: RARa:RXR (NR concentration 270 nM, RXRa partner concentration 90 nM)
Procedure, shortened: as §1

[19] = tested on: RARa homodimer (NR concentration 270 nM)
Procedure, shortened: as §1

[20] = tested on: RARb:RXRa (NR concentration 270 nM, RXRa partner concentration 90 nM)
Procedure, shortened: as §1

Sequence	PBM binding z-score [1]	PBM binding z-score [2]	PBM binding z-score [3]	PBM binding z-score [4]	PBM binding z-score [5]	PBM binding z-score [6]	PBM binding z-score [7]	PBM binding z-score [8]	PBM binding z-score [9]	PBM binding z-score [10]	PBM binding z-score [11]	PBM binding z-score [12]	PBM binding z-score [13]	PBM binding z-score [14]	PBM binding z-score [15]	PBM binding z-score [16]	PBM binding z-score [17]	PBM binding z-score [18]	PBM binding z-score [19]	PBM binding z-score [20]
CCTCGGAGGACAACAGGAGGTCAGAGCGGCCAGA	1.36	2.25	2.24	1.42	-0.43	2.09	0.411	0.182	-0.715	-0.31	0.0202	0.396	-0.758	-1.19	1.8	2.31	0.892	2.47	0.103	3
CGTCCAAGGTCAGAGAGGTCAGTGCATGCCGAGT	5.87	4.93	3.33	4.41	0.554	4.76	3.48	4.37	0.807	2.76	3.03	3.39	-0.458	-1.04	4.89	5.91	11.5	5.08	1.45	5.17
ATACCAATGTGATCGTGAGGTCGTTGATACTAAC	1.13	0.684	0.704	0.894	-0.063	0.905	0.346	0.198	0.123	0.295	-0.174	0.568	0.648	1.38	0.242	2.06	1.23	1.39	-0.115	0.569
TAGCCTAGGTCATTGGGCCAGTAAAGTACGCATC	4.37	3.38	0.448	2.29	0.0341	4	3.28	3.76	1.14	2.4	2.98	3.93	-0.798	-0.582	0.663	1.55	-0.454	2.08	0.18	3.63
CGAACTAGGTCCAGGACAGTGAATCTCCGCACGC	-0.204	-0.571	-0.353	-0.95	-0.661	-0.195	0.3	-0.587	-0.632	-0.449	2.08	0.856	-0.489	-1.24	-0.302	-0.535	-0.312	-0.417	-0.0938	0.00636
CCGACTGGGGCAAGGTTACTATAACGCACAGCCA	0.258	1.52	-0.118	0.79	-0.963	1.59	3.02	2.98	1.03	2.21	2.98	3.39	0.184	-0.443	0.157	0.274	-0.27	0.867	-0.248	1.38
AATACAGGGTCACTAGGGCAGAGTAGGTACGAAT	6.65	5.17	1.38	4.23	1.51	5.86	8.85	6.78	3.79	6.46	4.88	6.25	2.07	2.29	3.08	3.51	1.1	4.65	1.32	4.27
